Source: PubChem BioAssay (NCI)
Where “and” joins values, the source holds several entries; their conditions need not be identical. Identical values can stand only once. Compounds without any hit were thinned out: in the full panel of roughly 83,000, 20% have a hit.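 Results are percent growth after 48 hours of single-concentration exposure. 100 means growth as in untreated cells, lower positive values show inhibition; negative values down to -100 show cell death.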 Calls of active or inactive are those of the source. The calls were made as follows: active = growth percent below 10; inactive = the rest.

System: MDA-MB-468 breast
Assay: NCI-60 one-dose screen, 48 h (100 = growth as untreated, 0 = no growth, -100 = all killed)
Conditions: 10 µM unless noted

SMILES | growth
Cc1c(Cl)cccc1NCN1C(=O)c2ccccc2C1=O | 98.4% (inactive)
CC(=O)Nc1cc(N2CCOCC2)c2nc(NC(=O)c3[nH]c(C)c(Cl)c3Cl)sc2c1 | 47.7% (inactive)
CCOC(=O)c1c(NC(=O)c2cccc(C(F)(F)F)c2)sc2c(CN3CCN(C)CC3)c(O)ccc12 | -2.41% (active)
CC(C)(O)Cn1cc(-c2ccc3nc(OC4CC4)ccc3c2)c2c(N)ncnc21 | 89.1% (inactive) and 50.9% (inactive)
OCC1OC(n2cnc3c(NCc4ccco4)ncnc32)C(O)C1O (stereo not given) | -82.8% (active)
C/C(=N\NC(=S)N1CCCCC1)c1ccccn1 | -27.4% (active)
COc1cc(C(=O)c2cc(C)c3[nH]c4ccc(O)cc4c3c2C)cc(OC)c1OC | -22.7% (active)
O=C(Nc1cccc(Cl)c1)c1cc(Cl)ccc1O | -1.28% (active)
COc1ccc(/C=N/C2=C(C#N)C(c3ccccc3)c3ccc4ccccc4c3O2)cc1 (stereo not given) | 17.9% (inactive)
O=c1[nH]c(=O)n(Cc2ccc(F)cc2)cc1F | 102% [50 µM] (inactive)
COc1cccc2c1C(=O)c1c(O)c3c(c(O)c1C2=O)C[C@](O)(C(=O)CO)C[C@H]3O[C@@H]1C[C@@H](NC(=O)CCCCCN(C)C2(c3ccc(F)cc3)CC3CCC2C3)[C@H](O)[C@@H](C)O1 (stereo not given in full) | 4.63% (active)
Cc1ccc2nc(C)c(-c3nnc(SCc4ccc(C#N)cc4)o3)n2c1 | 87.5% (inactive)
Clc1ccc2[nH]cc(-c3nn4cc(-c5cccnc5)nc4s3)c2c1 | 98.1% (inactive)
COc1ccc(C(=O)/C=C/c2cn(-c3ccccc3)nc2-c2cccc(Nc3ccnc4cc(Cl)ccc34)c2)cc1 | 75.7% (inactive)
COc1ccc2sc3c(NCCCN)nc4ccccc4c3c(=O)c2c1 | 48.6% (inactive)
CCn1cc(C(=O)N/N=C/c2ccccc2)c(=O)c2cc(F)c(N3CCNC(C)C3)c(F)c21 (stereo not given) | 30.4% (inactive)
C/C=C/C(=O)OCCCCCCCCCCCC | 96.9% (inactive)
CCCCCCCC/C=C\CCCCCCCCOc1ccc(CC(=O)NCC[N+](C)(C)C)cc1 | 60.1% (inactive)
CCCCCCCCN1C(=O)/C(=c2\sc3n(c2=O)C2C(NN=3)N(CC)C(=O)N2CC)c2ccccc21 (stereo not given) | 68.3% (inactive)
CCOC(=O)/C(=C/c1c(-c2ccccc2)[nH]c2ccccc12)C(=O)c1ccc(Cl)cc1 | 19.8% (inactive)

SMILES | growth
COc1ccc2c(c1)c(-c1cc(N)n3nc(-c4cn(C)c5ccc(OC)cc45)cc3n1)cn2C | 142% (inactive)
COc1cccc2c1c1nc3cc(C)c(C)cc3nc1n2CCN(C)C | -8.02% (active)
c1ccc2c(NCCCN3CCN(CCCNc4c5ccccc5nc5ccccc45)CC3)c3ccccc3nc2c1 | -73.2% [100 µM] (active)
Cn1c2ccccc2c2c3c(c4c5ccccc5n(CCCCCC#N)c4c21)C(=O)N(O)C3=O | -49.5% (active)
C=C1C(=O)O[C@H]2[C@H]1CC/C(CNC(=O)/C=C/c1cccc(OC)c1)=C\CC[C@@]1(C)O[C@@H]21 | -36.5% (active)
O=C1NC(=O)c2c1c1c3ccccc3[nH]c1c1oc3ccc(F)cc3c21 | 8.7% (active)
Clc1ccc(-c2cn(-c3ccccc3)c(-c3ccccc3)n2)c(Cl)c1 | -61.3% (active)
c1ccc(-c2ccc3ccccc3c2)cc1 | 91.8% (inactive)
CN(C)CCN=c1nc2c(c(N)n1-c1ccccc1)c(=S)n(-c1ccccc1)c(=S)n2-c1ccccc1 | -34.6% (active)
N/C(=N\N=C\c1cc2ccccc2s1)N/N=C/c1cc2ccccc2s1 | 122% (inactive)
O=C(Nc1ccc(I)cc1F)c1cc(I)ccc1O | -13.2% (active)
Nc1ncc(-c2ccc(C(F)(F)F)cc2)c(NC2CCCCCC2)n1 | -3.25% (active)
O=[N+]([O-])c1ccc(-c2nnc(SCc3ccc(O)c4ncccc34)n2-c2ccccc2)cc1 | 19.9% (inactive)
C/C(=C\CCc1ccsc1)CC/C=C(\C)CCCN1CCN(CCO)CC1 | 7.83% (active)
CC(O)Cn1cnc2c1c(=O)n(C)c(=O)n2C (stereo not given) | 78.5% (inactive)
O=S(=O)(O)c1ccc(N=Nc2ccc(N=Nc3cccc4ccccc34)c(S(=O)(=O)O)c2)cc1 | 89.8% (inactive)
CCOC(=O)c1cc(N)nc2ccccc12 | 106% (inactive)
COc1ccc2c(c1)N(CCO)C1=C(C(=O)OC1)C2c1ccccc1 (stereo not given) | -14.2% (active)
CC(CN1CCN(CCOCCO)CC1)CN1c2ccccc2Sc2ccc(Cl)cc21 (stereo not given) | 40.9% (inactive)
CCN(CC)Cc1cc(Nc2cc(C(F)(F)F)c(C#N)c3nc4ccccc4n23)ccc1O | -0.969% (active)
